Screening results (PubChem)
Only some compounds are listed: those with a hit (about 4.3% of all), similar ones and a draw of the others.
esBAF inh – inhibitors of esBAF chromatin remodeling in mouse ES cells | AID 602393 | 350,000 compounds, 2% hits | Bmi1-luciferase knock-in reporter, 24 h; 100% = twice the neutral-well signal | reporter increase, % at 12.5 µM; in the data active = activation above about 40%; inconclusive = no clear call, values can overlap the other calls;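 also: 0% = median of the plate's neutral control wells and 100% = double that signal; a rise in the Bmi1 reporter signal indicates esBAF inhibition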
SMARCA2 activ – increases SMARCA2 function in MMTV reporter cells; MG213 cells, MMTV-luciferase reporter, dexamethasone, overnight; activation, % at 9.1 µM; 370,000 compounds, 1% hits; AID 652017; in the data active = activation above about 7.8%;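 also: 0% = vehicle wells and 100% = reference activator wells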
Wnt act – activates Wnt/beta-catenin signaling in a reporter cell assay. AID 743398. 300,000 compounds, 1.2% hits. activation, % at 9.35 µM. activator, plate reader; in the data active = activation above about 30%, passing the limit was not always enough; inconclusive = no clear call, values can overlap the other calls;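 also: 0% = neutral control wells and 100% = positive control wells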
FGF22 binding – shifts melting point of recombinant human FGF22; 340,000 compounds, 1.5% hits; Q9HCT0; activity (Tm shift, normalised), % at 9.99 µM; recombinant FGF22 thermal shift, SYPRO orange fluorescence; percent of sucrose octasulfate shift, DMSO zero; AID 651658;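 active = mean Tm shift, scaled 0 neutral to 100 positive control, at about 1.3% or above, every replicate too, limit read from the data; inconclusive = no clear call, values can overlap the other calls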
Target sequence (Q9HCT0 whole entry, looked up): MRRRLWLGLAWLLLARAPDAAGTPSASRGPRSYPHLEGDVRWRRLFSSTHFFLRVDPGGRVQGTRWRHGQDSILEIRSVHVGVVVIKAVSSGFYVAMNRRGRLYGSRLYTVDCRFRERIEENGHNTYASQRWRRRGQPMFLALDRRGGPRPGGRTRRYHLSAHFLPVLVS
MITF act – MITF TRPM1 promoter activation in melanoma cells; 300,000 compounds, 0.75% hits; activation, % at 12.5 µM; AID 588334; SK-MEL-5 TRPM1-promoter luciferase, 24 h; % of positive control, neutral wells = 0;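 active = mean activation of at least 80% with every replicate also reaching 80%; inconclusive = mean reaches 80% but some replicate falls short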;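 also: 0% = neutral control wells and 100% = parthenolide positive control wells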
MLL AF4-AF9 inh – MLL-AF4/AF9 protein interaction inhibition; inhibition, % at 10 µM; 350,000 compounds, 0.47% hits; AlphaScreen, biotin-AF4 peptide binding to FLAG-AF9;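 active = every replicate reaching a set inhibition limit, whatever the replicate mean, cut at about 25% in these data; inconclusive = mean inhibition reaches that limit but some replicates miss it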;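 also: 0% = plate neutral control median and 100% = total signal loss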
Target sequence (P42568 whole entry, looked up): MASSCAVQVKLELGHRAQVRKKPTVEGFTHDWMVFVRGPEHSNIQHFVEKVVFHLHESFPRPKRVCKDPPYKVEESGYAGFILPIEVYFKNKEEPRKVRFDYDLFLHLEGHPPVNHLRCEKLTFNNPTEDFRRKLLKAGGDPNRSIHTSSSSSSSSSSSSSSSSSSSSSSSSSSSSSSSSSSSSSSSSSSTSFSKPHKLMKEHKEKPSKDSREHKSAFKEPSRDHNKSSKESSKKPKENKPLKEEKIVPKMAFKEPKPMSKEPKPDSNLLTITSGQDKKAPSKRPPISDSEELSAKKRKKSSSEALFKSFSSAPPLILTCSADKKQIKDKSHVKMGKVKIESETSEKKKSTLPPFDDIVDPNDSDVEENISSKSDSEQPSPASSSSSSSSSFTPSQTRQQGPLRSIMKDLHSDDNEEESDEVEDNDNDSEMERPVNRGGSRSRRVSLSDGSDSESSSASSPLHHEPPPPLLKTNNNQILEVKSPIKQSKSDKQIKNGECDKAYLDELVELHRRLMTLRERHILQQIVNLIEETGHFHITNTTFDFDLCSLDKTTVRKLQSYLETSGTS
An asterisk follows results filed as active; ? = inconclusive; · = no result given.

SMILES | esBAF inh | SMARCA2 activ | Wnt act | FGF22 binding | MITF act | MLL AF4-AF9 inh
O=C(Cn1nnc(-c2ccccc2)n1)N1CCN(c2ccc(F)cc2)CC1 | · | -3.3 | -1.2 | 42.9* | 1.8 | -1.9
CCc1noc(C)c1C(=O)NC1CCCc2c1cnn2-c1cc(C)cc(C)c1 (stereo unspecified) | 27.1 | 6.0 | 4.3 | -0.1 | 12.7 | -2.9
Cc1ccc(/C=C/C(=O)O)cc1S(=O)(=O)NC1CCS(=O)(=O)C1 (stereo unspecified) | 2.6 | -2.2 | -0.2 | 43.5* | -6.1 | -21.0
O=C(Nn1cnc2ccccc2c1=O)c1ccccc1Cl | 25.9 | 0.7 | · | · | 22.8 | ·
Cc1ccc(SCc2nn(C)c(Cl)c2C=O)cc1 | 42.4* | 4.2 | 5.7 | 0.4 | 54.0 | -0.4
COc1ccc(NC(=O)COC(=O)c2ccc(S(=O)(=O)N3CCCCCC3)cc2)c(OC)c1 | 0.4 | 0.4 | -0.8 | 0.1 | 10.4 | 1.8
Cc1ccccc1C(=O)c1cccn1CC(=O)NCc1ccccc1 | 16.3 | -0.1 | -2.6 | 0.3 | -3.1 | -0.7
CC1(C)CN=c2s/c(=C\c3ccc(Cl)cc3)c(=O)n2C1 | 12.9 | -1.3 | -0.9 | · | 117.1* | 1.8
CCCN(C)C[C@H]1OCCCC[C@H](C)Oc2ccc(NS(=O)(=O)c3ccc(C)cc3)cc2C(=O)N([C@H](C)CO)C[C@H]1C | · | · | · | -0.2 | · | 4.6
O=C(c1noc2c1CCc1ccccc1-2)N1CCCc2ccccc21 | · | 1.5 | · | · | 22.5 | ·
CC(=O)N(C)C[C@@H]1Oc2ncc(-c3cccc(C#N)c3)cc2C(=O)N([C@H](C)CO)C[C@@H]1C | -1.1 | · | · | 0.1 | · | -2.3
COc1ccc(/C=C2\COc3ccccc3C2=O)cc1OC | · | 3.6 | 33.1* | · | -7.5 | ·
Cc1noc(C)c1NC(=O)Nc1ccc2c(c1)CC(=O)N([C@H](C)CO)C[C@H](C)[C@@H](CN(C)C)O2 | 1.9 | · | · | -0.3 | · | -2.8
c1ccc(-c2ccc(-n3ccnc3)cc2)cc1 | 56.4* | -0.3 | ? | · | 67.3 | ·
CCOC(=O)C(=NC(C)C)NNc1cc(Cl)ccc1Cl | · | -1.5 | 39.8* | 0.2 | -8.6 | -0.6
C[C@@H]1CN([C@@H](C)CO)C(=O)c2cc(C#CCc3ccccc3)cnc2O[C@@H]1CN(C)CC1CCOCC1 | -0.1 | · | · | -0.1 | · | -0.1
CN(C)c1ccc(CNn2cnnc2SCC(=O)NC(C)(C)C)cc1 | -0.6 | -2.9 | 0.2 | 0.2 | 0.5 | -1.8
Cc1ccc2[nH]c(-c3cccc(N)c3)cc2c1 | 39.4 | 4.3 | 81.8* | · | 69.9 | ·
COc1cccc(-c2cn(CC[C@H]3CC[C@@H](NC(C)=O)[C@H](CO)O3)nn2)c1 | -2.4 | · | · | -0.1 | · | 1.0
COc1cccc(S(=O)(=O)N[C@H]2CC[C@H](CC(=O)NCc3ccc(Cl)cc3)O[C@@H]2CO)c1 | -5.1 | · | · | -0.2 | · | 1.9
CCN1CCN(C(=O)CSc2cc(=O)n(C)c3ccccc23)CC1 | -6.4 | 1.3 | 1.2 | -0.2 | 11.9 | 3.8
CN(Cc1ccccc1)C(=O)CN1C(=O)c2ccccc2C1=O | -2.2 | -0.4 | 0.8 | 0.0 | · | -5.3
Cc1ccccc1S(=O)(=O)NC1OC(=O)C(Oc2ccccc2)=C1Br (stereo unspecified) | · | 1.5 | 5.1 | 43.0* | 3.1 | -2.7
COC(=O)C1CN(Cc2cn(Cc3ccc(C)cc3)nn2)CCS(=O)(=O)N1Cc1ccc(F)cc1 (stereo unspecified) | · | 1.0 | · | · | · | ·
O=C1NC(=O)/C(=C/c2ccccn2)S1 | 45.3* | -1.7 | -3.3 | -0.1 | 7.1 | -1.9
SMILES | esBAF inh | SMARCA2 activ | Wnt act | FGF22 binding | MITF act | MLL AF4-AF9 inh
CCOC(=O)C1(Cc2ccccc2)CCCN(C(=O)c2cnn(CC)c2)C1 (stereo unspecified) | 65.2* | 3.8 | 24.0 | -0.2 | 90.9* | -0.5
Cn1cnc(S(=O)(=O)N2CC[C@@H]3[C@H]2c2cc(-c4cccc(F)c4)ccc2N[C@@H]3CO)c1 | 10.2 | · | · | -0.3 | · | 5.0
C[C@H]1CN([C@@H](C)CO)C(=O)c2cccc(NS(=O)(=O)c3cccs3)c2O[C@@H]1CN(C)S(=O)(=O)c1cn(C)cn1 | 2.6 | · | · | -0.4 | · | -4.1
CCOc1ncccc1C(=O)N1CCCSC1=Nc1ccc(C(C)=O)cc1 | · | -1.1 | 0.2 | 43.4* | -6.4 | -1.0
c1cc(CNc2ccc(N3CCOCC3)cc2)ccn1 | · | -1.8 | · | · | -6.7 | ·
O=C(C1CCC1)N1C[C@H]2[C@@H](c3ccccc31)[C@H](CO)N2C(=O)c1ccccc1F | -1.9 | · | · | -0.2 | · | 1.6
COc1ccc2nc(C)cc(Nc3ccc(N4CCOCC4)cc3)c2c1 | 0.6 | -0.2 | · | · | 5.4 | ·
Cc1ccccc1Nc1c(-c2ccc(N3CCOCC3)cc2)nc2ncccn12 | 53.3* | -0.9 | 7.6 | 0.1 | 8.0 | -9.0
COC1CCN(C(=O)C2CCC(=O)N(C3CCCCCC3)C2)CC1 (stereo unspecified) | 56.4* | 6.0 | 23.0 | -0.1 | 67.6 | -2.1
C[C@@H]1CN([C@@H](C)CO)C(=O)c2cc(NS(=O)(=O)c3cn(C)cn3)ccc2O[C@@H](C)CCCCO[C@@H]1CN(C)C(=O)Cc1ccccc1 | 0.5 | · | · | 0.1 | · | 0.1
O=C(c1ccccc1NS(=O)(=O)c1cccc2cccnc12)N1CCOCC1 | -8.2 | -3.6 | -5.4 | 43.4* | -6.3 | -3.0
COc1ccc(/[N+]([O-])=C/c2ccco2)cc1 | 55.2* | 6.0 | 45.6* | -0.2 | 89.1* | ·
COc1cc(C=O)ccc1OCc1ccc(Cl)nc1 | 63.1* | -0.8 | 37.9* | 0.2 | 64.1 | -1.5
CCCc1cc(C(=O)OC)c(NC(=O)CCCC(=O)O)s1 | · | -1.6 | -0.1 | 43.7* | -1.0 | -4.2
CCCN=Cc1sc2ccc(OCC)cc2c1O | 76.7* | -2.1 | 26.5 | · | 100.5* | ·
Cc1ccc(NC(=O)C(=O)c2c[nH]c3ccccc23)cc1 | 19.9 | 3.3 | 63.9* | -0.1 | · | -0.6
Cc1ccc(S(=O)(=O)N(C)C[C@@H]2OCCCC[C@H](C)Oc3ccc(NS(=O)(=O)c4ccc(F)cc4)cc3C(=O)N([C@H](C)CO)C[C@@H]2C)cc1 | 1.9 | · | · | 0.2 | · | 0.5
S=C(Nc1cccc(Br)c1)OC1CCC12CCC(c1ccccc1)CC2 (stereo unspecified) | · | -0.4 | · | · | · | ·
O=C(C[n+]1cc(-c2ccc(F)cc2)n2c1CCC2)c1cccs1 | 46.0* | -1.2 | -1.8 | -0.1 | · | -1.2
CC(C)S(=O)(=O)N1CCCC(c2cc(C(=O)Nc3ccc(F)c(Cl)c3)no2)C1 (stereo unspecified) | 47.9* | -1.3 | 31.6* | -0.3 | · | 0.1
CCCN1C[C@H](C)[C@H](OC)CN(C)C(=O)c2ccc(NC(=O)c3cccc(F)c3)cc2OC[C@H]1C | 2.0 | · | · | 0.1 | · | 38.9*
CN(C(=O)COc1ncnc2sccc12)c1ccccc1 | -5.7 | -2.9 | 2.3 | 43.3* | 11.0 | -2.1
CCOc1ccc(NC(=O)c2ccc(CC)s2)c([N+](=O)[O-])c1 | 50.0* | -2.2 | 5.4 | 0.2 | 79.5 | 1.4
CC(=O)Nc1ccc(Oc2nc(-c3ccccn3)nc3ccccc23)cc1 | · | 7.9* | 4.9 | 0.1 | 43.5 | -2.1
Cc1cc(Br)cc(Cl)c1OCC(=O)N1CCN(C(=O)c2ccco2)CC1 | -4.2 | -2.8 | 59.1* | 0.0 | -3.3 | ?
Nc1nc2ccccc2n1C(=O)c1ccco1 | · | 2.9 | 36.9* | · | 28.3 | ·
COc1cccc(C(=O)Nc2ccc3ccccc3c2)c1 | -37.0 | 2.2 | 18.9 | 0.0 | · | -3.0
CC1CC2(C)Oc3ccccc3CC2C(C)C1CNCCCN(C)C (stereo unspecified) | · | 2.0 | -2.6 | 43.0* | -96.0 | 1.3
